Assay results: the supplement of paper PMC6555819

These sequences were tested on VDR:RXRa (NR concentration 270 nM, RXRa partner concentration 90 nM) (assay: PBM binding z-score (relative to random genomic background probes); higher = stronger binding; sequences stand for … in GC…GCGATTGACAGCGTAGAATGAAGG).
Description: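 Protein-binding microarray (Agilent 4x180K custom design, double-stranded 60-nt probes: 5' GC cap, 34-nt variable region, 24-nt constant primer region; full probe sequence given). Purified or IVT nuclear receptor:RXRα heterodimers (3:1 NR:RXRα, mostly 270:90 nM) or homodimers were incubated for 1 h in PBS with 2% milk and no ligand, then detected with Alexa488 antibodies. Fluorescence from o1-orientation probes (~5 replicates averaged) was converted to z-scores against 500 random hg19 background probes. Variable regions are seed direct-repeat (DR0–DR5) sites, all their single-nucleotide variants and half-site ablations.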
Sequence CCCGAAAGGTCGGTTGAGGTGAGTATACGGATAA has a PBM binding z-score of 2.57.
Sequence TGAATGAGGTTATAAGCTCAGGGAACGTTGCAAA has a PBM binding z-score of 0.693.
In the case of ACTAGCAGGCCAAGGGTCAATCAAGATTAGTCCG, the PBM binding z-score is reported as 2.66.
Work on ACTAGTTGGTCAGCTGAGATCACACACAATTCGG yielded a PBM binding z-score of 0.193.
For CCTGCTAGGTCATGGTCAGATAATCTACAGTATG, the PBM binding z-score was 1.62.
In the case of GCCTGTAGATCAAGGTTAAGAAAGACTAAGCTAA, the PBM binding z-score is reported as 0.142.
ATATGTAGGTTAATGGTCATTCAGGTTGGTTCGC was tested, and the PBM binding z-score was 1.32.
TGTCAAAGTTCAAAGGCAACGTAAGTATCCACAC was tested, and the PBM binding z-score was 4.26.
GATACAGGGTCAAGACCAGAGTACGCGTATTGAT gave a PBM binding z-score of 4.33.
CGAACTACGTCAGAACAGGACAGTGAAGGATGAT was tested, and the PBM binding z-score was -0.451.
CCGCCTGGGGCAAGGTTACCATAACGCACAGCCA was tested, and the PBM binding z-score was 0.149.
For TCGAGTAGGTTAGGGGCATACAGAATGGCGTCGA, the PBM binding z-score was 0.604.
Work on CCTCGGAGGACAGAAGGGCAGAGCTGTCCGCTTT yielded a PBM binding z-score of -0.902.
ATCTCTAGGTACAGTTCAGTGAAAGATCGATAGA showed a PBM binding z-score of 1.12.
TCGAGTAGGCTAGGGGCATTCAGAATGGCGTCGA showed a PBM binding z-score of -0.094.
For TCTTGTAGACCAATAGAGGTTAAGAAAGTGCGCT, the PBM binding z-score was 1.82.
ATCGAAAGGTAGTGAGGTGAGTATACAGAAAGGC was tested, and the PBM binding z-score was -0.165.
CCTTACGGGGCAAGGTTATAGCACGGGTGGTACG was tested, and the PBM binding z-score was 0.0431.
ATCGACAGGTCGAGGTGAGTATAGAGAAAGGGAA showed a PBM binding z-score of 0.389.
Sequence ACTATTAGTTGAGACAAGGGCAACCGATAGGTTG has a PBM binding z-score of 0.191.
CCGACTGGGGCAAGGTTACCCTAACGCACAGCCA showed a PBM binding z-score of 0.016.
ATGTCTAGGTAAAGATAGTTCAGTGAATGCAAAT showed a PBM binding z-score of 0.565.
Sequence CCTACTGGGCCGTCAGGTCATTGATATCAACGTT has a PBM binding z-score of 1.32.
For GCTTACGGGTCAAAGATTATAGCATGAATAGAAT, the PBM binding z-score was 3.28.
In the case of AATACAGGGTCATCGTAGGCCAGTGTACGCACAG, the PBM binding z-score is reported as 5.18.
Sequence CGAACTAAGTCAAGGACAGTGAATCTCCGCACGC has a PBM binding z-score of -0.36.
In the case of CAAACTAGGTCACCTGAAGGTCAAAGTCCGCATG, the PBM binding z-score is reported as 5.59.
For CCTACTAGGCCATTCAGAGGTCATTGATCATATG, the PBM binding z-score was 4.33.
CGTCCAAGATCAATGCTAGGTCAGTGAAAGCATT gave a PBM binding z-score of 0.425.
Work on TGAATGACGTTATAAGATCAGGGAACGTTGCAAA yielded a PBM binding z-score of 0.104.
In the case of GCGAATGGGGCAAAGCAGGTTACCATAAGGTTGG, the PBM binding z-score is reported as 0.361.
In the case of CCTTACGGTTCAAGGTTATAGCACGGGTGGTACG, the PBM binding z-score is reported as 2.72.
GCGACTGGGGCATCAGCAGGTTACCATTACTTAA showed a PBM binding z-score of -0.244.
CCTACTGGGCCAAAAAGGTCATTGTTGCCGATAA gave a PBM binding z-score of 4.46.
TCTCGGAGGACACGAATGTCAGAGCTTTCCAGAG gave a PBM binding z-score of -0.117.
With GCTTACGGGTCACAGGTTATAGCATGAATAGAAT the PBM binding z-score was 3.9.
In the case of CTCGAAAGGTCGGTAGAGGTGAGTATACGGATAA, the PBM binding z-score is reported as 2.05.
TCTAGTTGGTCACGGAGGTCATACACGACGGGTA gave a PBM binding z-score of 5.88.
GCGACTGGAGCATCAGCAGGTTACCATAACTTAA showed a PBM binding z-score of -0.345.
With CCCACTGGGCCAAGGTCATTGATCAGTCAAAGCA the PBM binding z-score was 2.94.
